Results reported in PubChem BioAssay AID1159580 (chemical genetic matrix, 2015).
Hit rate of the full screen: of about 5,500 compounds, about 2,000 (36%) were called active. About 18% were inconclusive and are not listed. Cut-off read from the data, not from the text of the source: active = normalized growth mostly below about 0.91 (no sharp cut-off); inconclusive = no clear call, values can overlap the other calls; inactive = mostly above about 0.92. The list shows a part of the results.

Assay: chemical genetic growth profiling, strain panel (AID 1159580);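 note: tested at 20 µM; growth read once vehicle control cultures reached saturation at 30 °C; 1 = growth at the plate median or of vehicle wells; lower values mean less growth of the strain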
Conditions: S. cerevisiae deletion strains, growth OD

Measured: normalized growth

O=C(c1ccc(OCCN2CCCCC2)cc1)c1c(-c2ccc(O)cc2)sc2cc(O)ccc12
active: locus YDR392W, strain spt3, active compounds read low 0.41 | locus YER155C, strain BEM2 (second series), active compounds read low 0.608 | locus YNL071W, strain lat1, active compounds read low 0.854 | locus YPL055C, strain LGE1, active compounds read low 0.826
inactive: locus YAL021C, strain ccr4, active compounds read low 0.971 | locus YAL026C, strain drs2, active compounds read low 0.987 | locus YAL030W, strain snc1, active compounds read low 1.01 | locus YAL040C, strain CLN3, active compounds read low 1.02 | locus YBL061C, strain skt5, active compounds read low 1.01 | locus YBR009C, strain hhf1, active compounds read low 1 | locus YBR023C, strain chs3, active compounds read low 1.01 | locus YBR171W, strain sec66, active compounds read low 1.04 | locus YBR231C, strain swc5, active compounds read low 0.989 | locus YBR279W, strain paf1, active compounds read low 1.02 | locus YCL011C, strain gbp2, active compounds read low 1.02 | locus YCL016C, strain dcc1, active compounds read low 1 | locus YCL061C, strain MRC1 (second series), active compounds read low 0.998 | locus YCL061C, strain MRC1, active compounds read low 1.01 | locus YCL069W, strain vba3, active compounds read low 1.03 | locus YCR088W, strain abp1, active compounds read low 1.02 | locus YDL005C, strain med2, active compounds read low 1.04 | locus YDL040C, strain nat1, active compounds read low 1.02 | locus YDR001C, strain nth1, active compounds read low 1.02 | locus YDR069C, strain doa4, active compounds read low 1.01 | locus YDR137W, strain rgp1, active compounds read low 1.09 | locus YDR150W, strain NUM1, active compounds read low 0.977 | locus YDR159W, strain sac3, active compounds read low 0.984 | locus YDR195W, strain ref2 1.01 | locus YDR297W, strain sur2, active compounds read low 1.01 | locus YDR334W, strain swr1, active compounds read low 1.02 | locus YDR335W, strain msn5, active compounds read low 1.03 | locus YDR363W, strain ESC2, active compounds read low 0.983 | locus YEL003W, strain gim4, active compounds read low 1.02 | locus YEL037C, strain rad23, active compounds read low 1.04 | locus YEL061C, strain CIN8 (second series), active compounds read low 1.03 | locus YER002W, strain NOP16, active compounds read low 1 | locus YER015W, strain faa2, active compounds read low 1.01 | locus YER016W, strain bim1, active compounds read low 1.01 | locus YER111C, strain swi4, active compounds read low 1.03 | locus YFR010W, strain ubp6, active compounds read low 1.04 | locus YGL167C, strain pmr1, active compounds read low 1.03 | locus YGL173C, strain kem1, active compounds read low 1.01 | locus YGL227W, strain vid30, active compounds read low 1.01 | locus YGL240W, strain doc1, active compounds read low 0.967 | locus YGL253W, strain hxk2, active compounds read low 1.02 | locus YHR013C, strain ard1, active compounds read low 0.958 | locus YHR027C, strain rpn1, active compounds read low 1.01 | locus YHR030C, strain SLT2, active compounds read low 0.968 | locus YHR079C, strain IRE1, active compounds read low 0.968 | locus YHR142W, strain chs7, active compounds read low 0.983 | locus YJL092W, strain hpr5, active compounds read low 1.01 | locus YJL095W, strain BCK1 (second series), active compounds read low 1.02 | locus YJL095W, strain BCK1, active compounds read low 1 | locus YJL115W, strain asf1, active compounds read low 1.03 | locus YJL129C, strain trk1, active compounds read low 1.01 | locus YJL154C, strain vps35, active compounds read low 1.03 | locus YJL164C, strain tpk1, active compounds read low 0.982 | locus YJL166W, strain qcr8, active compounds read low 0.968 | locus YJL187C, strain SWE1, active compounds read low 1.02 | locus YJR066W, strain TOR1, active compounds read low 0.924 | locus YKL160W, strain elf1, active compounds read low 0.982 | locus YKR026C, strain gcn3, active compounds read low 1.01 | locus YKR091W, strain srl3, active compounds read low 1.02 | locus YLL001W, strain dnm1, active compounds read low 1.01 | locus YLL026W, active compounds read low 1.01 | locus YLL041C, strain sdh2, active compounds read low 1.02 | locus YLR027C, strain aat2, active compounds read low 1.01 | locus YLR113W, strain HOG1, active compounds read low 0.986 | locus YLR221C, strain rsa3, active compounds read low 1 | locus YLR258W, strain gsy2, active compounds read low 1.01 | locus YLR262C, strain YPT6 (second series), active compounds read low 1.01 | locus YLR320W, strain mms22, active compounds read low 0.911 | locus YLR342W, strain FKS1, active compounds read low 1 | locus YLR357W, strain rsc2, active compounds read low 0.964 | locus YLR370C, strain arc18, active compounds read low 1.03 | locus YLR384C, strain iki3, active compounds read low 1.04 | locus YML120C, strain ndi1, active compounds read low 1.01 | locus YMR058W, strain fet3, active compounds read low 1.01 | locus YMR125W, strain sto1, active compounds read low 0.989 | locus YMR129W, active compounds read low 1.02 | locus YMR205C, strain PFK2, active compounds read low 0.981 | locus YMR231W, strain pep5, active compounds read low 1.03 | locus YMR307W, strain GAS1, active compounds read low 0.917 | locus YNL128W, strain TEP1, active compounds read low 1.02 | locus YNL175C, strain NOP13, active compounds read low 0.993 | locus YNL183C, strain NPR1, active compounds read low 0.965 | locus YNL197C, strain WHI3, active compounds read low 0.998 | locus YNL209W, strain ssb2, active compounds read low 1.01 | locus YNL224C, strain SQS1, active compounds read low 1.01 | locus YNL248C, strain rpa49, active compounds read low 0.986 | locus YNL322C, strain KRE1 (second series), active compounds read low 1.02 | locus YNR049C, strain mso1, active compounds read low 1.02 | locus YOR001W, strain rrp6, active compounds read low 1 | locus YOR070C, strain gyp1, active compounds read low 1.02 | locus YOR080W, strain dia2, active compounds read low 1.02 | locus YOR083W, strain WHI5 (second series), active compounds read low 0.997 | locus YOR083W, strain WHI5, active compounds read low 0.979 | locus YOR106W, strain vam3, active compounds read low 0.987 | locus YOR231W, strain MKK1, active compounds read low 0.995 | locus YOR265W, strain rbl2, active compounds read low 1.01 | locus YOR270C, strain vph1, active compounds read low 1.01 | locus YOR290C, strain snf2, active compounds read low 0.995 | locus YPL051W, strain arl3, active compounds read low 0.977 | locus YPL078C, strain atp4, active compounds read low 0.985 | locus YPL106C, strain sse1, active compounds read low 1.01 | locus YPL240C, strain hsp82, active compounds read low 1.03 | locus YPL241C, strain CIN2, active compounds read low 1 | locus YPL256C, strain CLN2, active compounds read low 0.97
